# Reference: the supplement of paper PMC10037445
# Whole data set: some 2,900 compounds, median “NF-kB SEAP reporter activity, fold change vs agonist alone” near 0.99, cut for the highest 2% near 2.6. What follows is part of a selection rich in the highest values, with near analogues and random picks from the rest.
# Tests used:
# RAW-Dual [1] = assay: NF-kB SEAP reporter activity, fold change vs agonist alone; higher = enhanced NF-kB activity; conditions: library stock concentration (final ~1000-fold dilution): 10 mM
# Summary of the method: (§1)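 Cytotoxic wells were those whose IncuCyte confluency was below 70% of agonist controls in both mask sets. The cells were RAW-Dual macrophages at 50,000 cells/well in DMEM on 384-well plates, dosed with 50 nL of library stock by pin tool, stimulated with a PRR agonist 1 h later, and kept at 37 °C, 5% CO2 for 20 hours. IRF and NF-κB reporter activity, as fold change over agonist-alone wells, came from supernatant read by QuantiLuc luminescence and QuantiBlue absorbance, respectively.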
# RAW-Dual [2] = assay: NF-kB SEAP reporter activity, fold change vs agonist alone; cytotoxicity flag (confluency mask): not cytotoxic; higher = enhanced NF-kB activity
# Summary of the method: as §1
# RAW-Dual [3] = assay: NF-kB SEAP reporter activity, fold change vs agonist alone; cytotoxicity flag (confluency mask): cytotoxic (confluency <70% of control); higher = enhanced NF-kB activity
# Summary of the method: as §1
# [4] = cytotoxicity flag (confluency mask): not cytotoxic, agonist: MPLA (TLR4) […]
# [5] = agonist: ODN 1826 (TLR9) 0.5 ug/mL
# [6] = agonist: Pam2CSK4 (TLR2/6) 0.1 ug/mL
# [7] = agonist: Pam3CSK4 (TLR2/1) 0.1 ug/mL
# [8] = cytotoxicity flag (confluency mask): cytotoxic (confluency <70% of control), agonist: Imiquimod (TLR7) […]
# [9] = cytotoxicity flag (confluency mask): cytotoxic (confluency <70% of control), agonist: MPLA (TLR4) […]
# [10] = cytotoxicity flag (confluency mask): not cytotoxic, agonist: Imiquimod (TLR7) […]
smiles,measurement,setting,value
CCCN1CCCCC1C(=O)Nc1c(C)cccc1C (centres undefined),NF-kB SEAP reporter activity,RAW-Dual [1]; [4],1.09
CCCN1CCCCC1C(=O)Nc1c(C)cccc1C (centres undefined) (library stock concentration (final ~1000-fold dilution): 10 mM),NF-kB SEAP reporter activity,RAW-Dual [2]; agonist: LPS (TLR4) 0.1 ug/mL,1.03
same,NF-kB SEAP reporter activity,RAW-Dual [2]; [5],1.03
same,NF-kB SEAP reporter activity,RAW-Dual [2]; [6],0.952
same,NF-kB SEAP reporter activity,RAW-Dual [2]; [7],1.06
Cc1ccc(C(=O)N(CCCN)C(c2nc3cc(Cl)ccc3c(=O)n2Cc2ccccc2)C(C)C)cc1 (centres undefined) (library stock concentration (final ~1000-fold dilution): 10 mM),NF-kB SEAP reporter activity,RAW-Dual [3]; agonist: LPS (TLR4) 0.1 ug/mL,0.331
same,NF-kB SEAP reporter activity,RAW-Dual [3]; [5],0.254
same,NF-kB SEAP reporter activity,RAW-Dual [3]; [6],0.0886
same,NF-kB SEAP reporter activity,RAW-Dual [3]; [7],0.27
Cc1ccc(C(=O)N(CCCN)C(c2nc3cc(Cl)ccc3c(=O)n2Cc2ccccc2)C(C)C)cc1 (centres undefined),NF-kB SEAP reporter activity,RAW-Dual [1]; [8],1.41
same,NF-kB SEAP reporter activity,RAW-Dual [1]; [9],0.878
COC1C(=O)C2(C)C(OC)CC3OCC3(OC(C)=O)C2C(OC(=O)c2ccccc2)C2(O)CC(OC(=O)C(O)C(NC(=O)OC(C)(C)C)c3ccccc3)C(C)=C1C2(C)C (centres undefined) (library stock concentration (final ~1000-fold dilution): 10 mM),NF-kB SEAP reporter activity,RAW-Dual [2]; agonist: LPS (TLR4) 0.1 ug/mL,1.71
same,NF-kB SEAP reporter activity,RAW-Dual [2]; [5],1.2
same,NF-kB SEAP reporter activity,RAW-Dual [2]; [6],1.01
same,NF-kB SEAP reporter activity,RAW-Dual [2]; [7],0.912
COC1C(=O)C2(C)C(OC)CC3OCC3(OC(C)=O)C2C(OC(=O)c2ccccc2)C2(O)CC(OC(=O)C(O)C(NC(=O)OC(C)(C)C)c3ccccc3)C(C)=C1C2(C)C (centres undefined),NF-kB SEAP reporter activity,RAW-Dual [1]; [10],1.57
same,NF-kB SEAP reporter activity,RAW-Dual [1]; [4],1.25
O=C(NCc1cccc(O)c1)Nc1nc(-c2ccncc2)cs1,NF-kB SEAP reporter activity,RAW-Dual [1]; [10],1.3
same,NF-kB SEAP reporter activity,RAW-Dual [1]; [4],1.45
Cc1cccc(Nc2nc(-c3ccncc3)cs2)c1 (library stock concentration (final ~1000-fold dilution): 10 mM),NF-kB SEAP reporter activity,RAW-Dual [2]; agonist: LPS (TLR4) 0.1 ug/mL,2.85
same,NF-kB SEAP reporter activity,RAW-Dual [2]; [5],1.3
same,NF-kB SEAP reporter activity,RAW-Dual [2]; [6],0.662
same,NF-kB SEAP reporter activity,RAW-Dual [2]; [7],1
Oc1ccc(Nc2nc(-c3ccc(Cl)cc3)cs2)cc1 (library stock concentration (final ~1000-fold dilution): 10 mM),NF-kB SEAP reporter activity,RAW-Dual [2]; agonist: LPS (TLR4) 0.1 ug/mL,0.311
same,NF-kB SEAP reporter activity,RAW-Dual [2]; [5],0.27
same,NF-kB SEAP reporter activity,RAW-Dual [2]; [6],0.227
same,NF-kB SEAP reporter activity,RAW-Dual [2]; [7],0.157
Cc1cccc(Nc2nc(-c3ccncc3)cs2)c1,NF-kB SEAP reporter activity,RAW-Dual [1]; [10],1.89
same,NF-kB SEAP reporter activity,RAW-Dual [1]; [4],2.08
O=C(NCc1cccc(O)c1)Nc1nc(-c2ccncc2)cs1 (library stock concentration (final ~1000-fold dilution): 10 mM),NF-kB SEAP reporter activity,RAW-Dual [2]; agonist: LPS (TLR4) 0.1 ug/mL,1.01
same,NF-kB SEAP reporter activity,RAW-Dual [2]; [5],1.21
same,NF-kB SEAP reporter activity,RAW-Dual [2]; [6],1.24
same,NF-kB SEAP reporter activity,RAW-Dual [2]; [7],1.88
Oc1ccc(Nc2nc(-c3ccc(Cl)cc3)cs2)cc1,NF-kB SEAP reporter activity,RAW-Dual [1]; [10],0.665
same,NF-kB SEAP reporter activity,RAW-Dual [1]; [4],0.836
CCCOc1ccc(S(=O)(=O)NCCC2CCCN2C)cc1-c1nc(=O)c2c([nH]1)c(CCC)nn2C (centres undefined) (library stock concentration (final ~1000-fold dilution): 10 mM),NF-kB SEAP reporter activity,RAW-Dual [2]; agonist: LPS (TLR4) 0.1 ug/mL,1.02
same,NF-kB SEAP reporter activity,RAW-Dual [2]; [5],0.517
same,NF-kB SEAP reporter activity,RAW-Dual [2]; [6],0.99
same,NF-kB SEAP reporter activity,RAW-Dual [2]; [7],1.14
CCCOc1ccc(S(=O)(=O)NCCC2CCCN2C)cc1-c1nc(=O)c2c([nH]1)c(CCC)nn2C (centres undefined),NF-kB SEAP reporter activity,RAW-Dual [1]; [10],1.42
same,NF-kB SEAP reporter activity,RAW-Dual [1]; [4],1.28
COc1cc(F)c(F)c(Nc2ccc(I)cc2F)c1NS(=O)(=O)C1(CC(O)CO)CC1 (centres undefined) (library stock concentration (final ~1000-fold dilution): 10 mM),NF-kB SEAP reporter activity,RAW-Dual [2]; agonist: LPS (TLR4) 0.1 ug/mL,1.01
same,NF-kB SEAP reporter activity,RAW-Dual [2]; [5],0.915
same,NF-kB SEAP reporter activity,RAW-Dual [2]; [6],0.342
same,NF-kB SEAP reporter activity,RAW-Dual [2]; [7],0.427
COc1cc(F)c(F)c(Nc2ccc(I)cc2F)c1NS(=O)(=O)C1(CC(O)CO)CC1 (centres undefined),NF-kB SEAP reporter activity,RAW-Dual [1]; [10],0.885
same,NF-kB SEAP reporter activity,RAW-Dual [1]; [4],0.968
Cl.Cl.Fc1ccc(C(c2ccc(F)cc2)N2CCN(C/C=C/c3ccccc3)CC2)cc1,NF-kB SEAP reporter activity,RAW-Dual [1]; [10],1.99
same,NF-kB SEAP reporter activity,RAW-Dual [1]; [4],1.65
Cl.Cl.Fc1ccc(C(c2ccc(F)cc2)N2CCN(C/C=C/c3ccccc3)CC2)cc1 (library stock concentration (final ~1000-fold dilution): 10 mM),NF-kB SEAP reporter activity,RAW-Dual [2]; agonist: LPS (TLR4) 0.1 ug/mL,2.45
same,NF-kB SEAP reporter activity,RAW-Dual [2]; [5],1.44
same,NF-kB SEAP reporter activity,RAW-Dual [2]; [6],0.829
same,NF-kB SEAP reporter activity,RAW-Dual [2]; [7],1.09
COC12C(COC(N)=O)C3=C(C(=O)C(C)=C(N)C3=O)N1CC1NC12 (centres undefined),NF-kB SEAP reporter activity,RAW-Dual [1]; [10],1.82
same,NF-kB SEAP reporter activity,RAW-Dual [1]; [4],1.79
COC12C(COC(N)=O)C3=C(C(=O)C(C)=C(N)C3=O)N1CC1NC12 (centres undefined) (library stock concentration (final ~1000-fold dilution): 10 mM),NF-kB SEAP reporter activity,RAW-Dual [2]; agonist: LPS (TLR4) 0.1 ug/mL,2.79
same,NF-kB SEAP reporter activity,RAW-Dual [2]; [5],2.71
same,NF-kB SEAP reporter activity,RAW-Dual [2]; [6],1.89
same,NF-kB SEAP reporter activity,RAW-Dual [2]; [7],3.31
CCN(CC)CCNC(=O)c1c(C)[nH]c(/C=C2/C(=O)Nc3ccc(-c4csc(-c5ccccc5)n4)cc32)c1C,NF-kB SEAP reporter activity,RAW-Dual [1]; [8],1.35
same,NF-kB SEAP reporter activity,RAW-Dual [1]; [9],1.55
CCN(CC)CCNC(=O)c1c(C)[nH]c(/C=C2/C(=O)Nc3ccc(-c4csc(-c5ccccc5)n4)cc32)c1C (library stock concentration (final ~1000-fold dilution): 10 mM),NF-kB SEAP reporter activity,RAW-Dual [3]; agonist: LPS (TLR4) 0.1 ug/mL,0.882
same,NF-kB SEAP reporter activity,RAW-Dual [3]; [5],0.397
same,NF-kB SEAP reporter activity,RAW-Dual [3]; [6],0.37
same,NF-kB SEAP reporter activity,RAW-Dual [3]; [7],0.645
COc1ccc(NC(=O)c2ccc(C(=N)N(C)C)cc2)c(C(=O)Nc2ccc(Cl)cn2)c1.O=C(O)/C=C\C(=O)O,NF-kB SEAP reporter activity,RAW-Dual [1]; [4],0.953
COc1ccc(NC(=O)c2ccc(C(=N)N(C)C)cc2)c(C(=O)Nc2ccc(Cl)cn2)c1.O=C(O)/C=C\C(=O)O (library stock concentration (final ~1000-fold dilution): 10 mM),NF-kB SEAP reporter activity,RAW-Dual [2]; agonist: LPS (TLR4) 0.1 ug/mL,0.955
same,NF-kB SEAP reporter activity,RAW-Dual [2]; [5],0.994
same,NF-kB SEAP reporter activity,RAW-Dual [2]; [6],1.1
same,NF-kB SEAP reporter activity,RAW-Dual [2]; [7],1.06
COc1cc2c(Oc3ccc4[nH]c(C)cc4c3F)ccnc2cc1OCC1(N)CC1.Cl.Cl,NF-kB SEAP reporter activity,RAW-Dual [1]; [8],1.53
same,NF-kB SEAP reporter activity,RAW-Dual [1]; [9],1.89
COc1cc2c(Oc3ccc4[nH]c(C)cc4c3F)ncnc2cc1OCCCN1CCCC1,NF-kB SEAP reporter activity,RAW-Dual [1]; [8],1.98
same,NF-kB SEAP reporter activity,RAW-Dual [1]; [9],1.96
COc1cc2c(Oc3ccc4[nH]c(C)cc4c3F)ncnc2cc1OCCCN1CCCC1.O=C(O)/C=C\C(=O)O,NF-kB SEAP reporter activity,RAW-Dual [1]; [9],2.65
COc1cc2c(Oc3ccc4[nH]c(C)cc4c3F)ccnc2cc1OCC1(N)CC1.Cl.Cl (library stock concentration (final ~1000-fold dilution): 10 mM),NF-kB SEAP reporter activity,RAW-Dual [3]; agonist: LPS (TLR4) 0.1 ug/mL,1.7
same,NF-kB SEAP reporter activity,RAW-Dual [3]; [5],0.29
same,NF-kB SEAP reporter activity,RAW-Dual [3]; [6],1.17
same,NF-kB SEAP reporter activity,RAW-Dual [3]; [7],1.74
